This note sets out measurements from PubChem BioAssay (EPA / NIEHS).

As usually defined, the AC50 is the concentration giving half of the maximal activity seen.

SMILES strings stand for the structures. The source made the active and inactive calls. How the source made its calls: active means hit-call score of the fitted dose curve at least 0.9, where 1 is the maximum; inactive means score below 0.9.

Conditions in all cases: primary human HUVEC with PBMC; actives raise or lower the signal
Read-out in assay [1]: Monocyte Chemoattractant Protein-1 (MCP1), CCL2 (gene 6347)
The assay can be described thus: BSK_LPS_MCP1: BioMAP Diversity Plus: LPS Assay for Monocyte Chemoattractant Protein-1 (MCP1) Biomarker Activity (AID 2283081).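 On AC50: co-culture stimulated with LPS; secreted MCP-1 protein quantified by ELISA in culture supernatant.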 Summed up: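 HUVEC plus PBMC co-culture (human primary cells, LPS system) exposed to test chemical for 24 h; MCP-1 measured by ELISA. Bidirectional curve fitting against DMSO baseline; parallel SRB total-protein staining flags overt cytotoxicity.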

Assay [2] can be described thus: BSK_LPS_PGE2: BioMAP Diversity Plus: LPS Assay for Prostaglandin E2 (PGE2) Biomarker Activity (AID 2283082). Summed up: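 PGE2 release measured by ELISA in an LPS-activated co-culture of human umbilical vein endothelial cells and peripheral blood mononuclear cells, read at 24 h post-dosing. DMSO served as baseline for bidirectional curve fitting.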
Read-out in assay [3]: Macrophage colony-stimulating factor (MCSF), CSF1 (gene 1435)
Put plainly: BSK_LPS_MCSF: BioMAP Diversity Plus: LPS Assay for Macrophage colony-stimulating factor (MCSF) Biomarker Activity (AID 2283083). In a few lines:
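Human umbilical vein endothelial cells co-cultured with peripheral blood mononuclear cells were exposed to compound for 24 h. M-CSF levels were measured by ELISA, and bidirectional curve fitting used DMSO as the negative control and baseline.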

Read-out in assay [4]: Tissue Factor, F3 (gene 2152)
The assay can be described thus: BSK_LPS_TissueFactor: BioMAP Diversity Plus: LPS Assay for Tissue Factor Biomarker Activity (AID 2283084). Summed up:
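Human umbilical vein endothelial cells co-cultured with peripheral blood mononuclear cells were dosed and stimulated with LPS. Cell-surface CD142 was quantified by ELISA at 24 h. Activity was fitted bidirectionally against DMSO baseline.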

Read-out in assay [5]: Tumor necrosis factor (Homo sapiens) (UniProt P01375)
The assay can be described thus: BSK_LPS_TNFa: BioMAP Diversity Plus: LPS Assay for Tumour Necrosis Factor alpha (TNFa) Biomarker Activity (AID 2283085).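 On AC50: TNFa protein level quantified by ELISA in the co-culture.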 In a few lines: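 TNFa was quantified by ELISA in LPS-activated co-cultures of human endothelial cells and PBMC, 24 h post-dosing. Both increases and decreases versus DMSO were fitted.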

Read-out in assay [6]: Vascular cell adhesion molecule 1 (VCAM1), VCAM1 (gene 7412)
Put plainly: BSK_LPS_VCAM1: BioMAP Diversity Plus: LPS Assay for Vascular cell adhesion molecule 1 (VCAM1) Biomarker Activity (AID 2283086). Summed up:
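VCAM-1 quantified by ELISA in an LPS-activated co-culture of human endothelial cells and peripheral blood mononuclear cells, read 24 h post-treatment. Fitted in both directions versus DMSO; parallel SRB staining flags overt cytotoxicity.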

Read-out in the next assay: CD38, CD38 (gene 952)
The assay can be described thus: BSK_SAg_CD38: BioMAP Diversity Plus: SAg Assay for CD38 Biomarker Activity (AID 2283087). In a few lines:
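CD38 quantified by ELISA (fluorescence) in a superantigen-activated endothelial cell–PBMC co-culture at 24 h post-dose. Activity fitted in both directions relative to DMSO; parallel SRB and Alamar Blue cytotoxicity read-outs.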

Read-out in another assay: CD40, CD40 (gene 958)
Put plainly: BSK_SAg_CD40: BioMAP Diversity Plus: SAg Assay for CD40 Biomarker Activity (AID 2283088). Summed up:
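Human umbilical vein endothelial cells co-cultured with PBMC; CD40 levels measured by ELISA with fluorescence read-out 24 h after chemical dosing. Gain or loss of signal fitted bidirectionally against DMSO baseline.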

Read-out in the next assay: CD69, CD69 (gene 969)
The assay can be described thus: BSK_SAg_CD69: BioMAP Diversity Plus: SAg Assay for CD69 Biomarker Activity (AID 2283089).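 On AC50: cell surface CD69 protein quantified by ELISA with fluorescence detection.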 In a few lines: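 Primary human vascular co-culture (umbilical vein endothelium with peripheral blood mononuclear cells) exposed to test chemical for 24 h. CD69 levels quantified by fluorescence ELISA; DMSO served as negative control for bidirectional fitting.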

Read-out in assay [7]: Monocyte Chemoattractant Protein-1 (MCP1), CCL2 (gene 6347)
The assay can be described thus: BSK_SAg_MCP1: BioMAP Diversity Plus: SAg Assay for Monocyte Chemoattractant Protein-1 (MCP1) Biomarker Activity (AID 2283090). In a few lines: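 Values derive from bidirectional fitting of ELISA-measured MCP1 against DMSO controls. Readings were taken 24 h after dosing human vascular endothelial cells co-cultured with peripheral blood mononuclear cells under superantigen stimulation.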

Sequence of Tumor necrosis factor (Homo sapiens) (P01375 whole entry, looked up): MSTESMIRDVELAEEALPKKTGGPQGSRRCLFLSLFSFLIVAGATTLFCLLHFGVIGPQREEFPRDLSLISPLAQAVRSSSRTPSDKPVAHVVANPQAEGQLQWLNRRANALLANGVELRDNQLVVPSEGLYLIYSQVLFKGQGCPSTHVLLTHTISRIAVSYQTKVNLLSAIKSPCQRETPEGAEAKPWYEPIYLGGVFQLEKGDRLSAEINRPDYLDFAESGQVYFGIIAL

On to `COc1ccc2c(c1)c(CC(=O)O)c(C)n2C(=O)c1ccc(Cl)cc1`, for which the outcome in assay [1] was “inactive”; in assay [3], “inactive”; in assay [4], “inactive”; in assay [5], “inactive”; in assay [6], “inactive”; in the assay with CD38, CD38 (gene 952), “inactive”. Besides, the outcome in the assay with CD40, CD40 (gene 958) is “inactive”; in the assay with CD69, CD69 (gene 969), “inactive”; in [7], “inactive”. Further, the AC50 in [2] is 148 nM (active).
For the compound `NS(=O)(=O)c1cc2c(cc1Cl)NCNS2(=O)=O`, the outcome in [1], in assay [2], in [3], in assay [4], in assay [5] and in assay [6] was inactive. In addition, the outcome was “inactive” in the assay with CD38, CD38 (gene 952); “inactive” with CD40, CD40 (gene 958); “inactive” with CD69, CD69 (gene 969); “inactive” in [7].
`C=CCOC(=O)c1ccccc1C(=O)OCC=C`: the result in assay [1], in assay [2], in assay [3], in assay [4], in assay [5] and in assay [6] was inactive. Besides, the outcome in the assay with CD38, CD38 (gene 952) is “inactive”; with CD40, CD40 (gene 958), “inactive”; in the assay with CD69, CD69 (gene 969) it was “inactive”; in [7], “inactive”.
As for `CCOC(=O)C(C)(C)Oc1ccc(Cl)cc1`, the outcome in assay [1], in [2], in assay [3], in assay [4], in assay [5] and in assay [6] was inactive. Also, the outcome is “inactive” with CD38, CD38 (gene 952); “inactive” with CD40, CD40 (gene 958); “inactive” with CD69, CD69 (gene 969); “inactive” in [7].
Consider `Nc1ccc(S(=O)(=O)c2ccc(N)cc2)cc1`, for which the outcome in assay [1], in assay [2], in assay [3], in [4], in [5] and in [6] was inactive. Also, the outcome in the assay with CD38, CD38 (gene 952) is “inactive”; with CD40, CD40 (gene 958), “inactive”; in the assay with CD69, CD69 (gene 969) it was “inactive”; in [7] it was “inactive”.
Turning to `COCCOCCOC`, the result in [1], in assay [2], in assay [3], in assay [4], in assay [5] and in assay [6] was inactive. Further, the outcome in the assay with CD38, CD38 (gene 952) is “inactive”; with CD40, CD40 (gene 958), “inactive”; in the assay with CD69, CD69 (gene 969), “inactive”; in [7], “inactive”.
Turning to `C=CCc1ccc(O)c(OC)c1`, the outcome was “inactive” in assay [1]; “inactive” in [3]; “inactive” in assay [4]; “inactive” in assay [5]; “inactive” in assay [6]; “inactive” with CD38, CD38 (gene 952). In addition, the outcome in the assay with CD40, CD40 (gene 958) was “inactive”; in the assay with CD69, CD69 (gene 969), “inactive”; in [7], “inactive”. In addition, the half-maximal activity concentration (AC50) in assay [2] is 542 nM (active).
As for `Cc1cc(NC(=O)C(=O)O)cc(C)c1Oc1ccc(O)c2c1CCC2`, the outcome in assay [1] was “inactive”; in assay [2] it was “inactive”; in assay [3], “inactive”; in assay [4], “inactive”; in [6], “inactive”; in the assay with CD38, CD38 (gene 952) it was “inactive”. The outcome with CD40, CD40 (gene 958) is “inactive”; with CD69, CD69 (gene 969), “inactive”; in [7], “inactive”. In addition, the AC50 in assay [5] is 0.844 µM (active).
As for `CCCCCCCCCCO`, the outcome was “inactive” in assay [1]; “inactive” in assay [2]; “inactive” in assay [3]; “inactive” in [5]; “inactive” in [6]; “inactive” in the assay with CD38, CD38 (gene 952). For the same compound, the outcome was “inactive” with CD40, CD40 (gene 958); “inactive” in the assay with CD69, CD69 (gene 969); “inactive” in [7]. Also, the AC50 in assay [4] was 0.152 µM (active).
Turning to `COc1cc(-c2nc(NC(=O)c3cc4cc(C)cc(C)c4n3CC(=O)O)sc2CCC2CCCCC2)c(OC)cc1Cl`, the AC50 in [1] is 3.25 µM (active); in assay [2] it was 3970 nM (active); in assay [3], 4.31 µM (active); in [4] it was 6.36 µM (active); in [5], 10 µM (active); in [6], 5.07 µM (active). For the same compound, the AC50 is 3.43 µM (active) in the assay with CD38, CD38 (gene 952); 3.21 µM (active) with CD40, CD40 (gene 958); 3.95 µM (active) with CD69, CD69 (gene 969); 2.78 µM (active) in [7].
